Laboratory results reported in PubChem BioAssay AID624491 (Broad Institute, 2012).
Screen size: about 1,800 compounds; about 1,400 (78%) were called active. Inconclusive results (about 2%) are left out.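 How the source made its calls: active means fitted curve crossing a set activation limit at or below the highest valid dose tested; inconclusive means flat fit at 30 to 70% activation, or poor fit; inactive means the rest, including signal decreases.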 So high a share suggests a set chosen from earlier hits. These entries were drawn from the full list. Entries with a potency or affinity are not part of this list.

Assay: N-linked glycosylation inhibitors, luciferase reporter, dose response, D54 ERlucT cells, luminescence, cherry-picks (AID 624491);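 further: signal gain reflects blocked N-linked glycosylation of a luciferase reporter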
Conditions: 24 h, 100% = twice neutral-control luminescence; series mostly up to 19.5 µM; activation (NLG inhibition): at the top concentration

Activation (NLG inhibition), inactive:
O=C(COc1ccc(Oc2ccccc2)cc1)NCc1cn2ccccc2n1 35.6%
NC(=O)[C@H]1CC2(CC(c3cccc(NC(=O)COc4ccc(Cl)cc4)c3)=NO2)CN1C(=O)C(c1ccccc1)c1ccccc1 (some centres undefined) 9.14%
O=C(c1ccc(Cl)cc1)C(CN1CCCCC1)c1ccccc1 (centres undefined) -93.5%
Cc1cc(=O)oc2cc(OCC3CC(c4ccccc4)=NO3)ccc12 (centres undefined) 81.1%
CCOc1cc(/C=C/C(=O)c2ccc(C)cc2)ccc1OCC(=O)N(C)C -3.96%
CC(=O)Nc1ccc(/C=C/C(=O)c2ccc3c(c2)OCCO3)cc1 8.38%
COc1cc(/C=C/C(=O)c2ccc3c(c2)OCCO3)cc(OC)c1OC 19.1%
O=C(/C=C/c1ccncc1)c1ccc2c(c1)OCCO2 10.3%
O=C(C=Cc1ccc2c(c1)OCO2)C=Cc1ccc2c(c1)OCO2 3.68%
C=CCOc1ccc(C2C(C#N)=C(N)N(Nc3ccccc3)C3=C2C(=O)CCC3)cc1OC (centres undefined) 61%
Cc1cc(OC(C)C)nc(NCc2ccccc2)n1 2.85% [at 5 µM]
COc1ccc(Cn2c(=O)cc(N)n(-c3ccccc3C)c2=O)cc1 23.6%
Cn1c(N)c(C(=O)COC(=O)c2cc(S(=O)(=O)N3CCOCC3)ccc2F)c(=O)n(C)c1=O -21.7%
CCCCCCCCCCCCCCCC[n+]1ccc(/C=N/O)cc1 57.2%
Cc1ccc(OCCOC(=O)c2c(-c3ccccc3)noc2C)cc1 6.86%
Cc1cc(C)c(C)c(OC(=O)c2sc(Cl)nc2C)c1 -42.8%
COc1ccc(C(=O)c2sc(Nc3ccccc3)nc2N)cc1 22.2%
CN(C)c1ccc(/C=N/NC(=O)c2ccccc2Cl)cc1 37.5%
Cc1cc2cc(CNC(=O)Cc3cccs3)ccc2n1C -4.54%
Cc1ccc(Cc2c(C)nc3nc(SCC(=O)NCc4ccco4)nn3c2C)cc1 35.5%
CCOc1ccc(Nc2nc(Cc3nnc(SCC(=O)NCc4ccco4)n3CC)cs2)cc1 40.1%
S=c1[nH]nc(-c2cc(-c3ccccc3)n[nH]2)n1/N=C/C(Br)=C/c1ccccc1 -26.6%
COC(=O)CC1COc2ccccc2N1S(=O)(=O)c1ccc(OC)cc1 (centres undefined) 19.8%
COc1ccc(F)cc1C1=CC(=O)C[C@H](c2ccc3c(c2)OCO3)C1 20.3%
CN1CC(=O)N2C(c3ccc(Cl)cc3)c3[nH]c4ccccc4c3C[C@H]2C1=O (some centres undefined) 57.6%
CCc1ccc(/C=N/NC(=O)c2cc(-c3ccncc3)nc3ccccc23)s1 38.8%
COc1cc(N=Nc2cccc(S(N)(=O)=O)c2)c2ccccc2c1N -28.1%
Oc1ccc(NCc2cccs2)cc1 -2.52%
OCC1OC(n2cnc3c(=S)nc[nH]c32)CC1O (centres undefined) 15.2%
Cc1ccc2nsnc2c1NC(=O)c1ccc([N+](=O)[O-])o1 0.238%
O=C(Nc1c(Cl)ccc2nsnc12)c1ccc([N+](=O)[O-])o1 -5.17%
Oc1ccc(N=Nc2ccccc2)o1 4.57%
CCCCCc1ccc(OCCC[n+]2ccccc2)c(CCCCC)c1 -7.5%
Cc1noc(C)c1COc1ccccc1C(=O)N1CCN(c2cccc(C(F)(F)F)c2)CC1 41.9%
CC1(C(=O)NCc2ccccc2)Cc2c(-c3ccccc3)ccnc2O1 (centres undefined) 30.5%
CC1(C(=O)Nc2ccc(Cl)cc2)Cc2c(-c3ccc4c(c3)OCO4)ccnc2O1 (centres undefined) 2.48%
COc1ccc(CCCNC(=O)C2(C)Cc3c(-c4ccc5c(c4)OCO5)ccnc3O2)cc1 (centres undefined) 67.4%
CC1(C(=O)NCc2ccccc2)Cc2c(-c3ccc4c(c3)OCO4)ccnc2O1 (centres undefined) 48.3%
CC(=O)Nc1cccc(-c2ccnc3c2CC(C)(C(=O)NCc2ccc(N(C)C)cc2)O3)c1 (centres undefined) 30.5%
O=C(CCl)Nc1cc(-c2ccccc2)nn1-c1ccccc1 -66.9%
CCOC(=O)c1c(C)oc2c(F)c(F)c(F)c(F)c2c1=O -96.3%
COc1ccc(S(=O)(=O)Nc2ccc3c(c2)n(C)c(=O)n3C)cc1OC 10.9% [at 5 µM]
CC(=O)Nc1sc(C)c(C)c1C(=O)OCC(=O)Nc1cccc(C)c1 130%
CCOC(=O)c1c(NC(C)=O)sc2c1CCC(C=O)=C2Sc1ccccc1 14.9% [at 5 µM]
COC(=O)c1cc(=O)n(Cc2ccco2)c(=Nc2ccc(F)cc2)s1 1.44%
COc1ccc(-c2nc(NC(=O)C3CC(=O)N(c4ccc5c(c4)OCCO5)C3)sc2C)cc1 (centres undefined) 38%
Cc1cnc(NC(=O)C2CC(=O)N(c3cccc(Cl)c3)C2)s1 (centres undefined) 0.274% [at 5 µM]
CCOC(=O)C1CCN(S(=O)(=O)Cc2ccccc2)CC1 -4.23% [at 5 µM]
CCOC(=O)C1CCN(Cc2cc(Cl)c3ccccc3c2O)CC1 5.3%
CCOC(=O)/C=C(\C)Sc1cc(=O)oc2ccccc12 0.993%
Cc1ccc(C(=O)Nc2ccc(C(=O)/C=C/c3cccs3)cc2)cc1 14.5%
Cc1ccc(OCC(=O)Nc2ccc(NC(=O)c3cccs3)cc2)c(C)c1 602%
COc1ccc(Nc2nc(N)c(C(=O)c3ccc(F)cc3)s2)cc1 -4.92%
Cc1nn(CC(C)C)c(Cl)c1C(=O)N(c1ccc(Cl)cc1F)S(C)(=O)=O 61.3%
C[C@]1(O)CC(=O)C=C[C@H]1Nc1ccccc1 80%
COc1cccc(-c2cc(C(=O)Nc3cc(OC)c(OC)c(OC)c3)no2)c1 37.2%
COc1cc(NC(=O)N2CCc3nc(NCc4cccc(Oc5ccccc5)c4)ncc3C2)cc(OC)c1OC 33.2%
COc1cc2cc(-c3ccc(O)cc3O)nc(C)c2cc1OC 22%
COc1ccc(C(=O)n2c(-c3ccco3)nc3ccccc32)cc1 18.1%
CCOC(=O)C(=Cc1ccc(-c2ccsc2C(=O)OC)o1)C(=O)OCC 47.5%
CCCN(CCC)S(=O)(=O)c1ccc(C(=O)Nc2nc3c(s2)CCc2ccccc2-3)cc1 88.9%
O=C(NC1CCCCC1)c1cccc2c1C(=O)c1ccc(-c3ccc(OC(F)(F)F)cc3)cc1S2(=O)=O -5.59%
CCN(CC)c1cc(C)c2cc(NC(=O)c3ccccc3OC)ccc2n1 52.2%
CCOC(=O)c1cc2sccc2n1CC(=O)N1c2ccccc2CC1C (centres undefined) 1420%
CCOC(=O)c1cc2c(ccn2C)n1CC(=O)N1CCN(c2ccccc2)CC1 8.28%
COc1ccc(-n2c(=S)[nH]c3cc(C(=O)NC4CCCCC4)ccc3c2=O)c(OC)c1 29.5%
COC(=O)c1ccc2c(=O)n(Cc3ccc(C(=O)NC(C)C)cc3)c(=S)[nH]c2c1 35%
CCN1/C(=C/c2ccc3ccccc3[n+]2CC)C=Cc2ccccc21 84%
COc1cc(CCC(=O)Nc2nnc(C)s2)cc(OC)c1OC 31.1%
Cc1noc2ncnc(Sc3ccc(Cl)cc3)c12 -2.99%
Cc1ccc(C)c(N2CCN(c3cnn(-c4nc5ccccc5s4)c(=O)c3Cl)CC2)c1 79.4%
COc1ccc(C2NC(=S)NC3=C2CCCC3=C2SCCS2)cc1 (centres undefined) 1170%
O=C(Cc1csc(Nc2nc(=S)[nH]c3ccccc23)n1)NCc1cccc(Cl)c1 163%
CNC(=O)c1cccc2nc3ccccc3nc12 18.8%
CC(C)Oc1ccccc1C1CC(=O)Nc2cc3c(cc21)OCO3 (centres undefined) 18.1%
COc1cc(C2CC(=O)N(c3ccc(C)cc3)C(=O)C2)cc(OC)c1OC 6.21%
CCOc1ccccc1C1CC(=O)Nc2cc3c(cc21)OCCO3 (centres undefined) 20.7%
COc1cc(/C=C(/C(=O)c2cccs2)c2nc3ccccc3[nH]2)cc(OC)c1O 1.08%
O=C(N/N=C/c1ccc2c(c1)OCO2)C1COc2ccccc2O1 (centres undefined) 24.7%
N#Cc1c(NC(=O)/C=C/c2ccco2)sc2c1CCCC2 30.1%
COC(=O)C1=C(C(=O)OC)[C@@H]2N(Cc3ccccc3)c3ccccc3[C@@]23C[C@@H](C(=O)OC)N(C(=O)c2cc(C)oc2C)C3=N1 44.3%
CC(C)C1N=C(c2ccc3c(c2)OCO3)CC(c2ccccc2O)N1 (centres undefined) -18.5%
CC(=O)c1ccc(OCC(O)CN2CCN(CCN3C(=O)c4cccc5cccc(c45)C3=O)CC2)cc1 (centres undefined) 81.5%
COc1ccc(-c2cc(C(F)F)n3ncc(C(=O)n4ccnc4C)c3n2)cc1 -88.3%
Cc1ccc(-c2cc(C(F)F)n3ncc(C(=O)N4CCc5ccccc54)c3n2)cc1 39.4%
CC(=O)N(C(C)=O)n1c(C)nc2sc3c(c2c1=O)CCCC3 -43.7%
O=C1/C(=C/c2ccccc2)CCc2ccc(Cl)nc21 -3.41%
COc1cccc(-n2c(SCC(=O)NC3CCCCC3)nc3n[nH]c(C)c3c2=N)c1 12.3%
NC(=O)c1ccc2c(=O)n3c(-c4cc(Cl)c(N)c(Cl)c4)csc3nc2c1 3.94% [at 5 µM]
Cc1ccnc(NC(=O)Nc2ccc3c(c2)N(C)C(=O)CS3)c1 17.6%
COC(=O)c1ccc(Oc2cc(C)nc(-n3nc(C)cc3C)n2)cc1 28.5%
Cc1ccc2cc3c(N)c4c(C)ccc(C)c4nc3nc2c1 -73.8%
Cc1ccc(N2C(=O)c3cccc4c([N+](=O)[O-])ccc(c34)C2=O)c2cccnc12 -3.7%
Cc1cc(N2CCN(c3ccc([N+](=O)[O-])c4cccnc34)CC2)c2ccccc2n1 247%
Cc1ccc2c(c1)NC(=O)[C@@]1(C)[C@@H](c3ccccc3)[C@H]3COc4ccccc4[C@@H]3N1C2=O 60.2%
CCN(CC)c1ccc(/C=C/c2cccc[n+]2C)c(OC)c1 -41.1%
COc1ccc(C=C(c2nc3ccccc3s2)c2nc3ccccc3s2)cc1O 7.34%
O=C(N/N=C/c1ccccn1)c1sc2ccccc2c1Cl 13.7%
CC(=O)Nc1cccc(-c2ccnc3c2CC(C(=O)NCc2ccco2)O3)c1 (centres undefined) -17.9%
Nc1nc(-c2ccccn2)nc(N)c1Cc1ccc(Cl)cc1Cl -18.4%
CC(=O)Nc1cccc(-c2ccnc3c2CC(C(=O)NCc2ccc(F)c(F)c2)O3)c1 (centres undefined) 8.31%
COc1ccc(CNC(=O)C2Cc3c(-c4ccc5c(c4)OCO5)ccnc3O2)cc1OC (centres undefined) 28.2%
CN(C)Cc1c(O)ccc2c1O/C(=C\C=C\c1ccccc1)C2=O 46.5%
COc1ccc(OC)c(NS(=O)(=O)c2ccc(N3CCCC3=O)cc2)c1 18.1%
